A selection: hits, their analogues and other compounds. The true share with any hit is near 19%.
TGFb SMAD3 inh: blocks TGF-b signaling; HepG2 CAGA-GFP TGF-b/SMAD3 reporter, GFP fluorescence, 18 h; TGF-beta stimulated, 500 pg/mL final; Potency, µM (top dose mostly 46.1 µM), most hits filed as inhibitors; 1.2% of 410,000 active; AID 588855; further: nearly all actives have a fitted effect of over 65% in size
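Cell-based qHTS in HEPG2 carrying a CAGA-GFP Smad reporter; compounds added before 500 pg/mL final TGF-beta, 18 h incubation at 37 degrees C, GFP fluorescence quantified per cell by imaging cytometry.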
TDP1 cell CPT: DT40-hTDP1 cell growth loss with CPT; 12% of 420,000 active; AID 686979; chicken DT40 Tdp1-/-;hTDP1 cells + 20 nM CPT, ATP luminescence, 48 h; Potency, µM (highest dose often 46.2 µM), actives largely listed as inhibitors; further: nearly all actives have a fitted effect of over 55% in size
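Cell growth measured by CellTiter-Glo luminescence after a minimum 48 h, 37 C compound exposure with 20 nM CPT in Tdp1-knockout DT40 cells stably expressing hTDP1, seeded 400/well; qHTS titration format.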
IL-1B inflam inh: inflammasome signaling inhibition, IL-1 beta readout | THP-1 LPS/ATP IL-1B secretion, AlphaLISA, 16 h; hits give low values | activity change, % at 57.5 µM | 4.7% of 360,000 active; in the data active means activity change below about -50%; inconclusive means mostly about -30% to -49%
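Secreted IL-1B measured by AlphaLISA bead assay after 16 h compound exposure of THP-1 cells; compounds (final up to 57.5 uM) added 1 h before LPS (250 ng/mL) and ATP (1.25 mM) stimulation; lower signal means less secretion.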
TDP1 inh: TDP1 (human) enzyme inhibition. recombinant TDP1, AlphaScreen DNA substrate cleavage. Q9NUW8. Potency, µM (top dose mostly 130 µM), hits mostly inhibitors. 0.28% of 350,000 active; further: nearly all actives have a fitted effect of over 40% in size
Target sequence (Q9NUW8 whole entry, looked up): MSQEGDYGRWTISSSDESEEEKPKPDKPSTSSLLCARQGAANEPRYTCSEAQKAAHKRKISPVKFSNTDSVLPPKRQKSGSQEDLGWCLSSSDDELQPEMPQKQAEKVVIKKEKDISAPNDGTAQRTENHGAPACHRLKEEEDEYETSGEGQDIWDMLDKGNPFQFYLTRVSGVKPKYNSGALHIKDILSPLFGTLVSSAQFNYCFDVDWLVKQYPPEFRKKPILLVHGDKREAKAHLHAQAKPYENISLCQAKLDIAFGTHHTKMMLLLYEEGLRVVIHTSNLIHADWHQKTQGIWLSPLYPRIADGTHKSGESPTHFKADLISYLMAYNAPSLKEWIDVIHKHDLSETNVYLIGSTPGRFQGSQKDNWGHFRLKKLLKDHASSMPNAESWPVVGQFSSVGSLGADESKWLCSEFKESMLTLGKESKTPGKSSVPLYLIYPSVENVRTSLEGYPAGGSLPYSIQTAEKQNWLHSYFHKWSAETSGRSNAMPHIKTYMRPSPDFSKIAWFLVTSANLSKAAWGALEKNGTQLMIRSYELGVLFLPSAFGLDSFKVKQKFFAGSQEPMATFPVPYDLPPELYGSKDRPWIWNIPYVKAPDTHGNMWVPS
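Recombinant E. coli-expressed Tdp1 (1 nM) preincubated with compound 15 min at RT, then 5'-biotin/3'-phosphotyrosine-FITC DNA substrate (15 nM) added for 5 min. AlphaScreen beads (10 ug/ml) added, 10 min RT; tyrosine-FITC cleavage read as signal loss.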
HepG2 viability: kills HepG2 cells in TGF-b inhibitor counter-screen. 0.76% of 410,000 active. HepG2 CAGA-GFP viability, ATP luminescence, 18 h. Potency, µM (series often up to 46.1 µM), most hits filed as cytotoxic
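HepG2 CAGA-GFP cells (1000/well, DMEM with 1% FBS) received compound, then TGF-beta at 500 pg/mL final, and were incubated 18 hours at 37 degrees C. Viability was read by CellTiter-Glo luminescence. Media-only wells were set as complete cell-killing and DMSO as no toxicity.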
TDP1 cell noCPT: qHTS for Inhibitors of human tyrosyl-DNA phosphodiesterase 1 (TDP1): qHTS in cells in absence of CPT; DT40 Tdp1-/- hTDP1 cells, no CPT, ATP luminescence, 48 h; Potency, µM (doses to about 46.2 µM), actives largely listed as inhibitors; 15% of 420,000 active; AID 686978, 2013; further: nearly all actives have a fitted effect of over 55% in size
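Chicken DT40 Tdp1-/- cells stably complemented with human TDP1 were seeded at 400 cells/well with DMSO in place of 20 nM camptothecin. After compound pinning, cells grew at least 48 hr at 37 °C; viability read by CellTiter-Glo luminescence.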
Hits are given with their value; 0 = inactive; ? = inconclusive; - = no result shown; [ ] = another dose, or the depositor's remark. Unless noted, the call rests on the fitted dose curve; in most records, active means well fitted curve in the direction sought with a large enough effect; inconclusive means small, poorly fitted or top-dose-only effect, or another doubt; inactive means no such curve, though single readings can be large; an effect the other way counts as inactive or inconclusive.

SMILES	TGFb SMAD3 inh	TDP1 cell CPT	IL-1B inflam inh	TDP1 inh	HepG2 viability	TDP1 cell noCPT
Cc1nc(SC2CC(=O)N(c3ccccc3)C2=O)nc2c1CCCC2 (stereo not drawn)	0	?	0	0	0	0
Brc1cccc(-c2n[nH]c(-c3ccccc3)n2)c1	?	?	?	0	0	23µM
COc1ccc(C2=Nn3c(nnc3-c3ccccc3Cl)SC2)cc1OCC1CC1	10µM	-	-	0	0	-
O=C(Nc1ccc(S(=O)(=O)N(Cc2ccccc2)c2ccccc2)cc1)c1ccccc1F	0	?	-	0	0	?
CCCCN(C)CCNC(=S)Nc1ccc2nc(N3CCN(CC)CC3)cc(C)c2c1	0	?	-63	-	0	?
CCOC(=O)c1ccccc1NC(=O)CN(c1cc(C(F)(F)F)ccc1Cl)S(C)(=O)=O	0	?	-	-	0	?
O=C(CSc1nc2ccsc2c(=O)n1Cc1ccc(F)cc1)NCc1ccc(Cl)cc1	0	?	-	0	0	0
N#CCc1nc(C(c2ccccc2)c2ccccc2)no1	0	0	?	0	0	0
O=C(CNC(=O)c1ccc2cc[nH]c2c1)OC(C(=O)Nc1cc(C(F)(F)F)ccc1Cl)c1ccccc1 (stereo not drawn)	-	-	-	0	-	-
CC(C)(C)OC(=O)N1Cc2[nH]c3ccccc3c2C[C@@H]1C(=O)O	0	0	0	0	0	0
CSc1nc(NCCN(C)C)c2sc3nc(-c4ccco4)c4c(c3c2n1)CCC4	?	6.5µM	-101	-	0	12µM
CC(=O)c1cccc(OCC(=O)N2CCCc3ccccc32)c1	0	?	0	0	0	16µM
Cc1cccn2c(Nc3ccccc3)c(-c3cccs3)nc12	?	?	-	0	0	?
COc1ccc(Cl)cc1S(=O)(=O)N1CCN=C1C	0	18µM	0	0	0	?
CC(=O)c1ccc(S(=O)(=O)Nc2ccccc2C(=O)NC2CC2)cc1	0	0	0	0	0	0
Cc1nc(NC(=O)c2ccccc2)sc1-c1cc(C(=O)O)nn1Cc1ccccc1	0	0	0	-	0	0
CCOc1ccccc1C1N=C(N)Nc2nc3ccccc3n21 (stereo not drawn)	?	0	-	0	0	0
Cc1cc(C)n(Cc2ccc(Cl)cc2Cl)c(=O)c1S(=O)(=O)c1ccccc1	0	?	0	0	0	23µM
CCOC(=O)c1cnc2ccc(OC)cc2c1NCCN1CCOCC1	0	0	0	0	0	?
CC1(C(=O)NS(=O)(=O)c2ccccc2C(F)(F)F)CCN1C(=O)CCc1ccccc1 (stereo not drawn)	0	0	-54.0	-	0	0
Cc1ccc(SCCOCCN2CCc3ccccc3C2)cc1	0	?	0	-	0	16.4µM
COc1cc(C2c3cc4c(cc3C(OC3OC5COC(c6cccs6)OC5C(O)C3O)C3COC(=O)C23)OCO4)cc(OC)c1O (stereo not drawn)	0	0.0231µM	0	0	0	0.0259µM
Cc1cc(C(=O)COC(=O)C2=NNC(=O)CC2)c(C)n1-c1ccc(OC(F)F)cc1	0	?	0	0	0	?
COc1ccc(Nc2ncc(C(=O)Nc3cc(Cl)c(OC)cc3OC)c3ccccc23)cc1	0	?	-	0	0	?
COc1ccc(OC)c(CNC(=O)CCn2nc(C)c3c(C)n(-c4ccccc4)nc3c2=O)c1	0	0	0	0	0	0
O=C(COc1cccc2ccccc12)N/N=C/c1ccc(Sc2nc3ccccc3s2)o1	0	?	0	0	0	21µM

Assay outcomes as filed in PubChem.
